aSyn UTR act – Activators via SNCA 5'UTR binding, MLPCN; alpha-synuclein 5'UTR reporter, activators screen; activity score, % (tested at 7.5 µM), hits read low; 7.1% of 300,000 active; in the data active = activity score below about -60%
Numbers stand for hits; n = inactive. A selection follows.

SMILES	aSyn UTR act
C/C(=N\NC(=O)CCCNc1ccc(C)cc1)c1ccccn1	n
Cc1ccc2[nH]c3c(NCCCN4CCCC4=O)ncnc3c2c1	-77
Cc1nc2ccc(C(=O)Nc3cccc([N+](=O)[O-])c3)cc2s1	-127
Cn1cc(Br)c(C(=O)Nc2sc3c(c2C(N)=O)CCCC3)n1	-114.5
COCCCN1CN=C(Nc2nc3ccccc3o2)NC1	-82
COc1cccc(OCc2cc(C(=O)NCc3ccccn3)no2)c1	-128
O=C(CN1C(=O)CCC1=O)c1ccc(-c2ccccc2)cc1	-82
CC(=O)c1c(C)[nH]c(C(=O)OCc2ccc(Br)cc2)c1C	-74
COc1ccc(OCc2cc(C(=O)NC(C)Cc3cnccn3)no2)c(Cl)c1 (stereo unspecified)	-143.8
CCOc1ccc(N/C(C)=C\C(=O)c2ccc3c(c2)OCCO3)cc1	-133
C/C(=N\NC(=O)c1ccc([N+](=O)[O-])cc1Cl)c1ccccc1	-148.5
O=C(c1cc(-c2ccc(Br)cc2)on1)N1CCCCCC1	-144.9
COc1ccc(C(=O)NC(=S)NNC(=O)c2cnccn2)cc1OC	n
CCOc1ccc2[nH]c3c(NCC(C)C)ncnc3c2c1	-99.0
O=C(c1ccc2oc(CCc3ccccc3)nc2c1)N1CC[C@H](O)C1	-134
CCOc1ccc2nc(-c3cc(NC(C)=O)ccc3O)sc2c1	-161
O=C1c2ccccc2C(=O)C1c1ccc2ccccc2n1	n
CC(=O)N1CCN(c2ccc(NC(=O)c3ccco3)cc2)CC1	-83
O=C(Nc1ccc(Cl)cc1)Nc1ccc(-c2cnco2)cc1	-85
O=C(OCCc1ccccc1)c1cc(O)c(O)c(O)c1	-105
CC(C)CCNC(=S)Nc1ccc(Br)cc1	-69.2
COc1cccc(C(=O)NC(=O)Nc2cc(C)[nH]n2)c1	-140
CCN(CC)c1ccc(NC(=S)NC(=O)c2ccco2)cc1	-214
O=C(O)c1ccc(N/N=C/c2ccc(-c3cccc(Cl)c3)o2)cc1	-114
CCCCC(=O)Nc1ccc(NC(=O)c2ccco2)cn1	-74.8
SMILES	aSyn UTR act
O=[N+]([O-])c1cccc(-c2ccc(/C=N/Nc3nc(N4CCCCC4)nc(N4CCCCC4)n3)o2)c1	n
CCOC(=O)c1sc(NNC(=O)c2ccc(F)cc2)nc1C	-76
CC1CCN(C(=O)COC(=O)c2ccc3c(c2)OCO3)CC1	-118
COc1ccc(OC)c(C(=O)NC2CC(C)(C)Cc3c2cnn3-c2ccccc2)c1 (stereo unspecified)	n
CCN1CCN(/C=N/c2nc(C)cs2)CC1	-83
COC(=O)Cn1c(=NC(=O)c2ccc(Cl)s2)sc2cc(C)ccc21	-184.1
O=S(=O)(c1ccc(Cl)s1)N1CCCc2cccc(O)c21	-125.4
N#C/C(=C(/O)c1ccco1)c1nc2ccccc2s1	-128
COC(=O)c1ccc(N2CCN(C)CC2)c(NC(=O)COc2ccc(OC)cc2)c1	-67.9
CCC(=O)Nc1ccc(C(=O)N/N=C/c2ccccc2[N+](=O)[O-])cc1	-81.1
CC(=O)Nc1cccc(NC(=O)c2cc3ccccc3o2)c1	-92.2
O=C(NCCc1c[nH]c2ccccc12)c1cccnc1	-67
C/C(=N\NC(=O)c1ccc(Cl)cc1)c1cccnc1	-91.6
O=C(Cc1ccc(Cl)cc1)N1CCc2ccccc2C1	-160
Cc1ccc2[nH]c(=O)c(-c3nc4cc(C)ccn4c3NCc3ccco3)cc2c1	-78
Fc1ccc(CSc2ccc(-c3cccs3)nn2)cc1	-120.6
COc1ccc(-c2ccc(-c3noc(-c4ccco4)n3)c(OC)n2)cc1	-126
O=C(NC(=S)Nc1ccc(N2CCCCC2)cc1)c1ccco1	-182
COc1ccc(/C=C/C(=O)c2ccc[nH]2)c(OC)c1OC	-194
COc1ccc(NS(=O)(=O)c2cccc(C(=O)N/N=C/c3cn(-c4ccccc4)nc3-c3ccc(OC)cc3)c2)cc1	-85
CC(C)c1ccc(NC(=S)Nc2ccc3cn[nH]c3c2)cc1	-93.9
CCc1ccccc1NC(=S)N1N=CCC1c1ccccc1 (stereo unspecified)	-71
CCOc1ccccc1NC(=O)c1nc(S(=O)(=O)Cc2cccc(C)c2)ncc1Cl	n
Oc1c(CN2CCCCC2)cc(COCc2ccccc2)c2cccnc12	n
COc1nc(-c2ccccc2)ccc1-c1noc(-c2ccco2)n1	-168
SMILES	aSyn UTR act
O=C(O)c1ccc(N/N=C/c2ccc(-c3cc(Cl)ccc3Cl)o2)cc1	-156
CCc1ccc(OCc2cnc(Cl)s2)cc1	-78
Nc1nc2ccccc2n1/N=C/c1ccc(Br)cc1	-139
CC(C)/C(=N\NC(=O)Nc1ccccc1)c1ccccc1	-70
CCOCCCNC(=O)c1cc2c(=O)n(CC)c3ccccc3c2s1	-80
CCn1nnnc1SCC(=O)c1ccc2c(c1)OCCO2	-137
CCCSc1nsc(NC(=O)CC)n1	-135
C=CCNc1nc(-c2ccc([N+](=O)[O-])cc2)cs1	-182
COc1cccc2cc(-c3nc4ccccc4o3)c(=O)oc12	-169
COc1ccc(C(=O)Nc2nc3cc4c(cc3s2)OCO4)c(OC)c1	-98
Cc1c(C(=O)Nc2nc3ccccc3[nH]2)oc2ccc(Br)cc12	-158
O=C(c1ccc2nc(Cc3ccccc3F)oc2c1)N1CCCC1	-150
COc1cc(C(=S)N2CCCC2)ccc1OCc1ccccc1	-66.9
O=C(N/N=C/c1cn(Cc2cccc(F)c2)c2ccccc12)c1cc(O)cc(O)c1	n
COc1cc(/C=N/NC(=O)c2ccncc2)ccc1OCc1cnc(Cl)s1	-153
CC1CCCN(CCS(=O)(=O)c2ccccc2)C1 (stereo unspecified)	-151
O=C(c1ccc(Cl)cc1)c1cnc(Nc2ccccc2Cl)s1	-156
O=C(NCCc1ccccc1)c1ccc(Cl)c([N+](=O)[O-])c1	-99
Cc1nn(-c2ccccc2)c(Cl)c1/C=N/Nc1nc2ccccc2n1C	-121
O=[N+]([O-])c1ccccc1NCCOc1ccccc1	-227.3
Nc1ncn([C@H]2C[C@H](O)[C@@H](CO)O2)c(=O)n1	-925
COCCN(C(=O)c1ccccc1F)c1nc(-c2ccc(OC)cc2)cs1	-73
CSc1ccccc1OCc1cc(C(=O)NCc2cccc(C)n2)no1	-112.1
Cc1ccc(O)c(CNc2cnc3ccccc3c2)c1	-100
COc1ccc(OCc2cc(C(=O)N3CCN(C4CCCC4)CC3)no2)c(Cl)c1	-80
SMILES	aSyn UTR act
CC1=C(C)CC(C(=O)NCC(=O)c2ccccc2)C(C(=O)O)C1 (stereo unspecified)	-169
COc1ccc(OCCOc2ccccc2[N+](=O)[O-])cc1	-152.9
COc1cccc(C2N=C(c3ccccc3C)NO2)c1OC (stereo unspecified)	-80
Cc1ccc(C(=O)Nc2ccn(Cc3ccc(F)cc3)n2)o1	-65
O=C(CNC(=S)NC(=O)c1ccco1)c1ccccc1	-80
C/C(=N\NC(=O)c1c[nH]c2ccccc12)c1ccc2c(c1)OCO2	-98.5
CC1CCN(c2ccc(NC(=O)c3ccccc3[N+](=O)[O-])cc2)CC1	-70
CC1CCN(C(=S)NCCc2ccccc2)CC1	-138
CC(SC1=NCCS1)C(=O)Nc1nnc(-c2ccc(Cl)cc2)s1 (stereo unspecified)	-63.0
COc1ccc(C(=O)/C=C/C(=O)N(CC(=O)NC2CCCCC2)Cc2ccccc2)c(O)c1	n
CC(C)(C)c1ccc(C(=O)NCC(=O)N2CCCC2)cc1	-74
c1ccc(CNc2ncnc3c2oc2ccccc23)nc1	-171
O=C(Nc1nccs1)c1sc2ccccc2c1Cl	n
[O-]/[N+](=C\C=C\c1ccccc1)c1ccccc1	-182
COC(=O)NCC(C)OC(=O)Nc1ccc(Cl)cc1 (stereo unspecified)	-95
N/C(Cc1cccs1)=N\OC(=O)COc1ccc(Cl)cc1Cl	-154
CC(/C=N/NC(=O)Cc1cccn1C)=C\c1ccccc1	-118
CCOc1ccc2nc(NC(=O)c3ccc(OCC4CCCO4)cc3)sc2c1 (stereo unspecified)	-99
CCC(=O)Nc1ccc(Cl)c(NC(=S)NC(=O)c2cc3ccccc3o2)c1	-95.2
